The source made the active and inactive calls.
Assays:
[1] = optical density shifts of acrAB sulA E. coli – strain DRC41, OD650, 48 h, E. coli filamentation inducer project, primary screen (AID 1152); conditions: higher = more signal, called active from +8 up or from −8 down;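 note: E. coli MC1000 strain DRC41 lacking acrAB efflux pump and sulA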
[2] = probe aLefty1 binding on compound microarray – biochemical, small-molecule microarray, 635/667 nm fluorescence, primary screen (AID 1153); conditions: higher = more signal;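 note: score merges spot fluorescence with signal-to-noise ratio from the scanned slide images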
[3] = plasmodial surface anion channel blockers, osmotic lysis – cell-based, P. falciparum Indochina, OD700, 1 h, primary screen (AID 1154); conditions: P. falciparum Indochina infected RBC osmotic lysis, higher = more signal, called active from +8 up or from −8 down
[4] = plasmodial surface anion channel blockers, osmotic lysis – cell-based, P. falciparum Indochina, OD700, 2 h, primary screen (AID 1155);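 note: lysis reports solute entry through the parasite surface anion channel PSAC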; conditions: P. falciparum Indochina infected erythrocytes, higher = more signal, called active from +8 up or from −8 down
[5] = changes in parasitized red cell lysis, either direction – P. falciparum Indochina, OD700, 3 h, PSAC antagonist project, primary screen (AID 1156); conditions: P. falciparum-infected erythrocytes, osmotic lysis, higher = more signal, called active from +8 up or from −8 down
[6] = plasmodial surface anion channel blockers, osmotic lysis – cell-based, P. falciparum Indochina, OD700, 18 h, primary screen (AID 1157); conditions: P. falciparum Indochina infected erythrocytes, osmotic lysis OD700, 18 h; higher = more signal, called active from +8 up or from −8 down
[7] = S6 kinase pathway phospho-S6 level changes – cell-based, A549, cytoblot, luminescence, serum-stimulated, primary screen (AID 1158); conditions: 5 h, higher = more signal;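 note: serum-stimulated A549 lung adenocarcinoma cells; signal is phosphorylated S6 detected by cytoblot immunostaining with HRP secondary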
[8] = target: NADPH oxidase 2 (Homo sapiens) (UniProt P04839); test: compounds shifting NOX2 Amplex Red fluorescence – cell-based, HEK293-NOX2, PMA-stimulated, NOX inhibitor project, primary screen (AID 1159); conditions: 45 min, higher = more signal, called active from +8 up or from −8 down; note: test concentration not given here
Chain of NADPH oxidase 2 (Homo sapiens) (P04839 whole entry, looked up): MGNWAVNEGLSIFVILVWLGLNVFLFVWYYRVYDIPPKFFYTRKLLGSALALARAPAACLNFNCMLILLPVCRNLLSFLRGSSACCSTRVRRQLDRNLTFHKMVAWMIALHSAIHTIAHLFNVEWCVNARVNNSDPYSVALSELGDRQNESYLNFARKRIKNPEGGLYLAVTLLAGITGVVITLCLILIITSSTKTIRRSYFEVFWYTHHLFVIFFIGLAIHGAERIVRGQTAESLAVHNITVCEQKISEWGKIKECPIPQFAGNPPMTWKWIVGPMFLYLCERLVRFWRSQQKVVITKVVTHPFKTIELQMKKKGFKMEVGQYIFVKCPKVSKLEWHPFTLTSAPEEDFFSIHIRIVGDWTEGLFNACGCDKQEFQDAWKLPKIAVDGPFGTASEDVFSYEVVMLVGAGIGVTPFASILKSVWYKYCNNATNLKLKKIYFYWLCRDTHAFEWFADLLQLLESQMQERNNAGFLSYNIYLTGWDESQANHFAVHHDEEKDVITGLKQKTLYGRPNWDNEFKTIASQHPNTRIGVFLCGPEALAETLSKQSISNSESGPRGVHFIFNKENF

[9] = target: NADPH oxidase 4 (Homo sapiens) (UniProt Q9NPH5); test: compounds shifting NOX4 Amplex Red fluorescence – cell-based, HEK293-NOX4, tetracycline-induced, NOX inhibitor project, primary screen (AID 1160); conditions: HEK293-NOX4, Amplex Red H2O2 fluorescence, 45 min; higher = more signal, called active from +8 up or from −8 down
Chain of NADPH oxidase 4 (Homo sapiens) (Q9NPH5 whole entry, looked up): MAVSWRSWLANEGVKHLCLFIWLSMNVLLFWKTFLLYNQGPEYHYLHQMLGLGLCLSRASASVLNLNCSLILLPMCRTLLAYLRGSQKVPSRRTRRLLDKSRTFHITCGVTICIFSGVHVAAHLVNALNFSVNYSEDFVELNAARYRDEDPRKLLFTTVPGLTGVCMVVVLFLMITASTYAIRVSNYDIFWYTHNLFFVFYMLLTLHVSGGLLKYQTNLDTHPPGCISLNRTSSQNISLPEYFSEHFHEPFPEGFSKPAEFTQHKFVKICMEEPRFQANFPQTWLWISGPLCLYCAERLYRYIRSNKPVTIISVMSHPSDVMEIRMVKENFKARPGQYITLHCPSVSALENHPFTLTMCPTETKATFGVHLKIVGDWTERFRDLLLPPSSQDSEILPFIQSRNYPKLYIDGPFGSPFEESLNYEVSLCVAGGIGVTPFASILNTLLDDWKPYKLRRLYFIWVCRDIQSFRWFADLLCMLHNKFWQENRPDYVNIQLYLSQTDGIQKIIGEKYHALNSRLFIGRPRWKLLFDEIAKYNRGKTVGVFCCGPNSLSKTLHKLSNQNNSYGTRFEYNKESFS

[10] = target: NADPH oxidase 5 (Homo sapiens) (UniProt Q96PH1); test: compounds shifting NOX5 Amplex Red fluorescence – cell-based, HEK293-NOX5, NOX inhibitor project, primary screen (AID 1161); conditions: HEK293-NOX5, ionomycin, 45 min, higher = more signal
Chain of NADPH oxidase 5 (Homo sapiens) (Q96PH1 whole entry, looked up): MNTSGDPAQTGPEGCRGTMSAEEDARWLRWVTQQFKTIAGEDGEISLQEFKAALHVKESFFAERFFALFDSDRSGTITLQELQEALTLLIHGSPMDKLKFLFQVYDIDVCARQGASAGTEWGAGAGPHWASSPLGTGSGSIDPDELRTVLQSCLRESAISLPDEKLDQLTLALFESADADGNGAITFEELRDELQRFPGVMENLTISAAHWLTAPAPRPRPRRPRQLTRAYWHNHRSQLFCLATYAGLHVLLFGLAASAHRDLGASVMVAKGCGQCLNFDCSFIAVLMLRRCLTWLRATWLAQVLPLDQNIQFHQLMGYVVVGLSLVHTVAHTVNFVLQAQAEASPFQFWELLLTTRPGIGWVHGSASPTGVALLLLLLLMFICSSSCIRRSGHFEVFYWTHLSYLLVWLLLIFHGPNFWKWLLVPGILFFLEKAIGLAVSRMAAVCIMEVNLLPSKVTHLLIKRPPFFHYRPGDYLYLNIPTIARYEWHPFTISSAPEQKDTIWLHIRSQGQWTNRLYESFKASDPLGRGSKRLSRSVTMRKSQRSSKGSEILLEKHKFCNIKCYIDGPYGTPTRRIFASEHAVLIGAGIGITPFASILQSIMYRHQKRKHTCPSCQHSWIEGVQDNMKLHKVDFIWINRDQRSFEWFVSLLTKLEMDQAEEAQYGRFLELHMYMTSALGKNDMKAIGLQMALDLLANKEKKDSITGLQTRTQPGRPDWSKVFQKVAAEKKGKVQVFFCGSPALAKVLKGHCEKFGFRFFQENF

[11] = compound effects on lung adenocarcinoma cell viability – A549, calcein-AM fluorescence, 48 h, basal, profiling panel (AID 1162); conditions: higher = more signal; note: test concentration not given here
[12] = compound effects on differentiated 3T3-L1 adipocyte viability – cell-based, 3T3-L1 adipocytes, calcein-AM fluorescence, 48 h, basal, profiling panel (AID 1163); conditions: 3T3-L1 adipocytes viability, higher = more signal; note: test concentration not given here
[13] = compound effects on hepatocellular carcinoma cell viability – HepG2, calcein-AM fluorescence, 48 h, basal, profiling panel (AID 1164); conditions: higher = more signal; note: test concentration not given here
[14] = compound effects on multiple myeloma cell viability – MM1S, calcein-AM fluorescence, 48 h, basal, profiling panel (AID 1165); conditions: higher = more signal; note: test concentration not given here
[15] = calcein-AM signal in unstimulated myeloma cells – cell-based, calcein-AM fluorescence, 48 h, PK04 Diversity Set, profiling panel (AID 1166); conditions: RPMI8226 myeloma viability, higher = more signal;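 note: cells grown under basal conditions without added stimulus; test concentration not given here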
[16] = JC-1 mitochondrial signal, unstimulated HepG2 cells – cell-based, JC-1 fluorescence, 24 h, 100 nL compound, profiling panel (AID 1167); conditions: HepG2 mitochondrial potential, higher = more signal; note: test concentration not given here
[17] = JC-1 mitochondrial signal, unstimulated adipocytes – cell-based, JC-1 fluorescence, 3T3-L1 adipocytes, 24 h, 100 nL compound, profiling panel (AID 1168); conditions: JC-1 mitochondrial fluorescence, higher = more signal, called active from +8 up or from −8 down; note: test concentration not given here
[18] = JC-1 mitochondrial signal, unstimulated myeloma cells – cell-based, JC-1 fluorescence, RPMI8226, 24 h, 100 nL compound, profiling panel (AID 1169); conditions: JC-1 mitochondrial potential fluorescence, higher = more signal; note: test concentration not given here
[19] = JC-1 mitochondrial signal, unstimulated MM1S myeloma – cell-based, JC-1 fluorescence, 24 h, 100 nL compound, profiling panel (AID 1170); conditions: MM1S mitochondrial potential, higher = more signal; note: test concentration not given here
[20] = resazurin metabolic signal in A549 cells – cell-based, resazurin fluorescence, 24 h, PK04 Diversity Set, profiling panel (AID 1171); conditions: A549 viability, higher = more signal, called active from +8 up or from −8 down; note: test concentration not given here

SMILES	z-score [1]	composite z-score [2]	z-score [3]	z-score [4]	z-score [5]	z-score [6]	z-score [7]	z-score [8]	z-score [9]	z-score [10]	z-score [11]	z-score [12]	z-score [13]	z-score [14]	z-score [15]	z-score [16]	z-score [17]	z-score [18]	z-score [19]	z-score [20]
NC(=O)NCC#Cc1ccc2c(c1)[C@]1(C(=O)N2)[C@H](c2ccc(O)cc2)N2[C@H](c3ccccc3)[C@H](c3ccccc3)OC(=O)[C@H]2[C@@H]1C(=O)N1CCN(c2ncccn2)CC1	0.642 (inactive)	0.266	1.36 (inactive)	0.747 (inactive)	0.458 (inactive)	0.565 (inactive)	-0.0168	1.06 (inactive)	0.478 (inactive)	1.68	0.719	0.464	-1.08	0.252	0.719	-1.83	-0.197 (inactive)	0.591	1.06	0.956 (inactive)
C=CCOC(=O)[C@H]1[C@@H]2C(=O)O[C@@H](c3ccccc3)[C@@H](c3ccccc3)N2[C@@H](c2ccc(OCCOC(=O)[C@@H]3C[C@@H]4C(=O)NCC(=O)N4[C@@H]3c3ccc(O)cc3)cc2)[C@]12C(=O)Nc1ccc(I)cc12	-0.481 (inactive)	0.0545	1.63 (inactive)	1.39 (inactive)	1.49 (inactive)	0.816 (inactive)	0.361	1.57 (inactive)	1.28 (inactive)	1.61	-0.566	-0.907	-0.368	-0.0033	0.169	-1.55	0.459 (inactive)	-0.688	-1.1	-0.148 (inactive)
CN1C(=O)C2C=CC(C(O)C3=C[C@H]4C[C@@H](C3)C4(C)C)N(Nc3ccc([N+](=O)[O-])cc3[N+](=O)[O-])C2C1=O (stereo not given in full)	-0.794 (inactive)	0.271	3.59 (inactive)	1.27 (inactive)	1.06 (inactive)	1.05 (inactive)	-0.456	0.0656 (inactive)	-0.0391 (inactive)	-1.2	0.895	-0.535	0.436	0.017	-0.481	-0.661	-1.35 (inactive)	-0.46	-1.1	-0.227 (inactive)
O=C1OCC=C[C@H]2OC34C=CCN(CCN5CCOCC5)C(=O)[C@H]3N(CCCCCCO)C(=O)[C@@H]4[C@@H]12 (stereo not given in full)	-0.416 (inactive)	0.0253	4.96 (inactive)	1.32 (inactive)	1.21 (inactive)	0.404 (inactive)	1.07	1.51 (inactive)	-0.325 (inactive)	1.92	-0.213	-0.0626	0.775	1.56	0.802	-0.00733	-0.199 (inactive)	1.11	0.858	-0.352 (inactive)
C=CCN1C(=O)[C@]2(Cc3ccccc31)N=C(c1ccc(OCCCO)cc1)O[C@@H]2c1ccccc1	-3.11 (inactive)	0.165	26 (active)	19.4 (active)	1.09 (inactive)	3.1 (inactive)	0.253	-1.42 (inactive)	0.273 (inactive)	-0.785	-0.686	-0.201	-0.377	-0.9	-3.41	-0.844	1.83 (inactive)	-1.11	-0.672	-2.13 (inactive)
C=CC[C@@]1(C(=O)NCCN2CCOCC2)N=C(c2ccc(OCCCO)cc2)O[C@@H]1c1ccccc1CN=[N+]=[N-]	-0.121 (inactive)	0.0193	24.4 (active)	13.4 (active)	2.29 (inactive)	0.203 (inactive)	1.15	-0.842 (inactive)	0.908 (inactive)	-0.701	-0.0982	1.56	0.88	-2.94	-1.03	1.86	-0.224 (inactive)	-0.129	-0.029	-0.468 (inactive)
O=C1c2ccccc2[C@@]2(Cc3ccccc3N(Cc3ccccc3)C2=O)[C@H](c2ccc(CO)cc2)N1Cc1ccccc1C(F)(F)F	0.165 (inactive)	0.152	1.92 (inactive)	-0.0022 (inactive)	0.678 (inactive)	-0.112 (inactive)	-0.106	-2.24 (inactive)	0.148 (inactive)	1.77	0.74	1	1.22	0.166	0.816	1.28	0.084 (inactive)	-0.0385	0.29	-1.16 (inactive)
CN1C(=O)C2C(C1=O)C1C=C(c3ccc(CO)cc3)C2C(C2CC2)N1Cc1sc2ccccc2c1Cl (stereo not given)	0.743 (inactive)	0.146	20.7 (active)	5.75 (inactive)	0.713 (inactive)	1.82 (inactive)	0.0504	-3.97 (inactive)	-0.852 (inactive)	-3.7	-0.245	0.612	1.79	-3.2	-4.33	2.19	0.46 (inactive)	-0.957	-2.05	-2.15 (inactive)

Source: PubChem BioAssay
